# CBFb RUNX1 block – blocks binding between human CBF-beta and RUNX1; Q01196+Q13951; AlphaScreen CBFb-His/RUNX1-biotin binding, biochemical; Potency, µM (top dose mostly 59.8 µM), inactives show at the top dose activity, negative = inhibition, usual class: inhibitors; 230,000 tested, under 10 active; active = well fitted curve in the direction sought with a large enough effect; inconclusive = small, poorly fitted or top-dose-only effect, or effect the other way, or another doubt; inactive = no such curve, though single readings can be large or run the other way; note: % of control where 0% means no effect
#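 CBF-beta (His) and RUNX1 (biotin), 30 nM each; 20 min preassociation; + compound, 15 min; + beads 50 ng each (Ni, streptavidin), 90 min; RT; AlphaScreen read.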
# MBNL1 CUG block – inhibitors of human MBNL1 binding to CUG repeat RNA. Q9NR56. TR-FRET MBNL1-His/biotin-(CUG)12 binding, 665/545 ratio. Potency, µM (titrated, usually from 57.5 µM), for inactives: at the top dose activity change, negative = inhibition, actives largely listed as inhibitors. 0.036% of 280,000 active. AID 2675; active = well fitted inhibition curve with a large enough effect in the signal ratio, with a control signal flat, not every such curve was filed as active; inconclusive = small, poorly fitted or top-dose-only effect, or effect the other way, or a change in a side signal; inactive = no such curve, though single readings can be large or run the other way; the % refers to the signal ratio; note: potency is the fitted concentration of half-maximal effect; % is set by controls: 0 for no effect and ±100 for the full control effect
# Target sequence (Q9NR56 whole entry, looked up): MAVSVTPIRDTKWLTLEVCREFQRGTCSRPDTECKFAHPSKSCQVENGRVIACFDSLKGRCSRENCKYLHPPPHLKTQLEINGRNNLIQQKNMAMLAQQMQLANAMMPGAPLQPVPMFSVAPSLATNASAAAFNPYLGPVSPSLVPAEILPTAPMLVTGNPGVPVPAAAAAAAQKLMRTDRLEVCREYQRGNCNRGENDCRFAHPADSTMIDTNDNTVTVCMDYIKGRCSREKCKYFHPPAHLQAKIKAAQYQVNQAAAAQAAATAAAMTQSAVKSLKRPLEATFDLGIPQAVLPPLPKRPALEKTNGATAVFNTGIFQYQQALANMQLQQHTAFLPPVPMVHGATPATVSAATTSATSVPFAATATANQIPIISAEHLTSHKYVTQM
#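 Compound titration spanned 92 nM–58 uM against the MBNL1-His/biotin-(CUG)12 complex. After 60 min at room temperature with 5 nM streptavidin-XL665 and 0.055 ng/ul terbium anti-His, ratiometric 665/545 nm emission (Ex 340 nm) normalized to controls.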
# Rango complex inh – prevents formation of the Rango-importin beta complex | Q14974 | Rango CFP/YFP FRET sensor + importin beta, 45 min | Potency, µM (highest dose often 92.2 µM), without a hit: at the top dose inhibition of complex formation | 0.031% of 340,000 active;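 note: potency is the fitted concentration of half-maximal effect; 0% = DMSO wells and 100% = buffer wells lacking importin beta; nearly all actives have a fitted effect of over 15% in size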
#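 FRET biosensor Rango (snurportin 1 IBB between N-terminal EYFP and C-terminal Cerulean), 50 nM in PBS/1 mM DTT/0.02% Tween-20/0.1% BSA, preincubated 5 min RT with compound; 0.125 microM importin beta added, 45 min RT, CFP/YFP FRET ratio read.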
# Rango release inh – inhibition of RanGTP-driven Rango-importin beta dissociation; O95149+P62826; Biochemical FRET Rango-importin beta, RanGTP-induced dissociation; Potency, µM (titrated, usually from 46.1 µM), for inactives: at the top dose activity change, negative = inhibition; 0.071% of 340,000 active; AID 540253; note: potency is the fitted concentration of half-maximal effect; % of control where 0% means no effect; nearly all actives have a fitted effect of over 45% in size
#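 FRET read at 45 min, room temperature: inhibitors block the CFP/YFP signal rise when RanGTP (0.6 uM Ran, 2 mM GTP, 0.2 uM RCC1) frees Rango (0.1 uM) from importin beta (0.25 uM). Pre-read after 5 min compound exposure flags interference.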
# ClpP mod – qHTS Assay for Activators of ClpP | ATP-dependent Clp protease proteolytic subunit (Bacillus subtilis (strain 168)), P80244 | purified B. subtilis ClpP, FRET peptide cleavage, 20 min | Potency, µM (titrated, usually from 57.5 µM), without a hit: top-dose activity change, negative = active | 1.9% of 340,000 active; active = well fitted falling curve with a large enough effect; inconclusive = small, poorly fitted or top-dose-only effect; inactive = no such curve, though single readings can be large or run the other way; note: potency is the fitted concentration of half-maximal effect; the source files actives as falling curves though it sought activators and does not explain the sign; nearly all actives have a fitted effect of over 65% in size
# Target sequence (P80244 whole entry, looked up): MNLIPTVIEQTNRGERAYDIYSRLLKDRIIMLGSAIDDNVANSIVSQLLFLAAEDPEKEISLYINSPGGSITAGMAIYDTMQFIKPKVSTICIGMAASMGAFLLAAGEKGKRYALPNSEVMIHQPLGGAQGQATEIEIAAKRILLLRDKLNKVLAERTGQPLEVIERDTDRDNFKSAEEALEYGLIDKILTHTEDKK
#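 FRET quenching reversal measured ClpP activation: 10 microg/mL B. subtilis ClpP at pH 8 with the FRET-FV decapeptide, read at 430 nm after 320 nm excitation. The 20-min minus 0-min signal was scaled between DMSO/no-enzyme wells and ADEP (5.8 microM final).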
# * marks the source's active call; other numbers are inactive results; u = inconclusive; x = no result shown; [ ] = remark or other dose. Only a selection was taken, and hits are over-represented in it overall. Unless noted, calls come from the whole dose curve.
SMILES,CBFb RUNX1 block,MBNL1 CUG block,Rango complex inh,Rango release inh,ClpP mod
COc1ccc(CNC(=O)c2cc3oc4ccccc4c3n2C)cc1OC,x,x,x,x,25µM*
CCn1nc(C)c(/C=N/NC(=O)c2ccoc2C)c1C,0%,12%,1%,18%,16µM*
Cc1cccc(S(=O)(=O)c2c(N)n(-c3ccccc3)c3nc4ccccc4nc23)c1,10%,0%,-4%,-24%,14µM*
CCOC(=O)c1cc2c(ccn2-c2ccc(F)cc2)n1CC(=O)N1CCN(C(=O)c2ccco2)CC1,1%,19%,-3%,-11%,32µM*
COC(=O)c1[nH]c2cccc(OC)c2c1NC(=O)C(C)N1CCC(C)CC1 (stereo unspecified),-2%,14%,0%,4%,32µM*
CCC[N+](C)(C)c1ccc(/C=C/c2ccncc2)cc1,x,x,x,x,2%
Cc1ccc(SC/C(O)=C(\C#N)c2nc3ccccc3s2)cc1,4%,-2%,0%,0%,25µM*
CN(C)C1CCc2[nH]c3ccc(NC(=O)c4ccc(F)cc4)cc3c2C1 (stereo unspecified),-4%,x,x,x,x
CCn1nnnc1Sc1nc(C)nc2scc(-c3ccccc3)c12,x,x,x,x,-2%
CSc1ccc(CNC(=O)c2ccc3c(c2)N(C)C(=O)C2CCCCN32)cc1 (stereo unspecified),x,x,x,x,-5%
CCOC(=O)c1c(-c2ccccc2)[nH]c2ccc(O)cc12,0%,2%,-2%,-16%,32µM*
CCCCN(CCCC)c1ccc(/C=C2\C=Cc3ccccc32)cc1,x,x,x,x,-2%
COC(=O)c1ccc(Sc2ccc(Cl)cc2)c(N)c1,23%,13%,-5%,2%,25µM*
CCN(CC)c1ccc(NC(=O)C2CCN(S(=O)(=O)c3cnc[nH]3)CC2)c(C)c1,x,x,x,x,-2%
CCN1CCN(C(=S)Nc2cc(C(=O)OC)ccc2C(=O)OC)CC1,7%,-10%,-2%,1%,-29%
Cn1c2ccccc2c2ncn(CCN3CCOCC3)c(=O)c21,-10%,9%,u,-21%,32µM*
CCc1ccccc1Nc1ccc(C(=O)O)cc1N,-10%,12%,u,-2%,28µM*
Cc1ccc(C)c(NC(=O)c2ccc(OCc3c(C)noc3C)cc2)c1,x,x,3%,-5%,32µM*
CCCCCn1nc(C)c(/C=N/NC(=O)c2ccoc2C)c1C,5%,u,-4%,11%,0%
C=C1C=C(C(F)F)n2ncc(C(=O)N3CCCCC3)c2N1,x,x,x,x,-2%
Cc1c(C#N)c(N)nc2c3c(sc12)NC(=O)CC3c1ccc(Cl)cc1 (stereo unspecified),-1%,208%,2%,-15%,16µM*
CCCc1nc(-c2cc3ccc(C)cc3[nH]c2=O)no1,6%,u,0%,22%,28µM*
CC(C)(C)c1cc(NC(=O)COC(=O)c2nccnc2N)n(-c2ccccc2)n1,x,27%,2%,12%,22µM*
CC1CCCCC1NC(=O)COC(=O)c1c2c(nc3ccccc13)/C(=C\c1ccco1)CC2 (stereo unspecified),x,x,u,2.3µM*,x
COc1ccc(OC)c(CNS(=O)(=O)c2ccc(-c3coc(C)n3)cc2)c1,x,x,x,x,1%
SMILES,CBFb RUNX1 block,MBNL1 CUG block,Rango complex inh,Rango release inh,ClpP mod
CCCNC(=S)N(Cc1ccccc1)Cc1nc2ccccc2c(=O)[nH]1,-6%,-6%,2%,3%,28µM*
Nc1c(C(=O)NCc2ccccc2)c2nc3ccccc3nc2n1CCCN1CCOCC1,u,-1%[11.5 µM],u,u,5%
Cc1cc(C2C(C#N)=C(N)Oc3n[nH]c(C)c32)c(C)s1 (stereo unspecified),-1%,7%,0%,-5%,18µM*
Cc1ccc(-n2c(N)c(S(=O)(=O)c3ccccc3)c3nc4ccccc4nc32)cc1,2%,9%,-3%,4%,x
COc1ccc(N2CCN(c3csc4ccccc4c3=O)CC2)cc1,x,x,x,x,-16%
O=C(COC(=O)C1=NN(c2ccccc2)C(=O)CC1)NCc1ccccc1Cl,x,x,3%,4%,28µM*
COc1cccc(-c2cnc(NCc3ccccc3Cl)n2C)c1,x,x,x,x,-26%
CCCN(Cc1cccs1)C(=O)Nc1ccccc1C,x,x,x,x,2%
O=C(Nc1ccc(Br)cn1)c1cccc2ccccc12,x,x,5%,-4%,25µM*
O=C(NCCNC(=O)c1ccc(Br)o1)c1cccnc1,x,-1%,-1%,-1%,25µM*
CC(C)Cc1nc2oc3c(NCc4cccnc4)ncnc3c2c2c1CCC2,7%,7%,0%,-5%,18µM*
COC(=O)c1cc(Cc2ccc(N)c(C(=O)OC)c2)ccc1N,16%,5%,5%,-9%,28µM*
CCOC(=O)N1CCN(CC(O)COCc2ccc(Cl)cc2)CC1 (stereo unspecified),2%,-7%,1%,-13%,14µM*
Cc1noc2ncnc(Nc3ccc(F)cc3)c12,x,x,x,x,-4%
CCCC[C@@H](C=O)NC(=O)[C@H](CC(C)C)NC(=O)OCc1ccccc1,8%,x,x,x,x
CCOc1ccc(N2CC(C(=O)N3CCCCC3)CC2=O)cc1 (stereo unspecified),x,-1%,-2%,-1%,x
CCOC(=O)N1CCN(Cc2nc3cc(NC(=O)c4ccc([N+](=O)[O-])cc4)ccc3n2C(C)C)CC1,x,x,x,x,-2%
CCCCCn1c(=O)[nH]c2cc(C(=O)NCCN(CC)CC)ccc2c1=O,2%,-7%,2%,13%,25µM*
Cc1cc(OCC(=O)Nc2ccc(-c3nc4cc(Cl)ccc4o3)cc2)cc(C)c1Cl,x,x,x,x,-25%
CC(C)c1ccc(OCC(=O)N2CCc3ccccc3C2)cc1,x,0%,4%,14%,x
O=C(Nc1ccc2c(c1)nc1n2CCN(Cc2ccccc2)C1)NC1CCCCC1,-5%,26%,-4%,0%,28µM*
COc1ccccc1C1/C(=C(/O)c2ccccc2)C(=O)C(=O)N1CC(C)C (stereo unspecified),3%,-11%,u,16%,1%
COc1ccc(N2C(=O)NC3CC2(C)Oc2ccccc23)cc1 (stereo unspecified),10%,-2%,5%,26%,x
CCOC(=O)c1cnc(-n2nc(C)cc2C)nc1Nc1ccc(C)cc1,8%,-4%,-2%,16%,-4%
COCCNc1nc(C)nc2c1nc(-c1ccccc1)n2CCN1CCCC1,8%,x,x,x,x
CC(C)C/C(O)=C/c1nc2cc(Cl)ccc2oc1=O,-2%,-5%,u,15µM*,1%

# From PubChem BioAssay
